# Assays:
# [1] = molecular target: T1, CDK3/cyclin E (Homo sapiens) (UniProt P24864+O96020+Q00526); conditions: at 1 µM
# [2] = molecular target: T1, CDK3/cyclin E (Homo sapiens); conditions: at 10 µM
# [3] = molecular target: T2, Cyclin-dependent kinase 5/CDK5 activator 1 (Homo sapiens) (UniProt Q00535+Q15078); conditions: at 1 µM
# [4] = molecular target: T2, Cyclin-dependent kinase 5/CDK5 activator 1 (Homo sapiens); conditions: at 10 µM
# [5] = molecular target: T2, Cyclin-dependent kinase 5/CDK5 activator 1 (Homo sapiens); conditions: at 1 µM; remark: listed apart in the source
# [6] = molecular target: T2, Cyclin-dependent kinase 5/CDK5 activator 1 (Homo sapiens); conditions: at 10 µM; remark: listed apart in the source
# [7] = molecular target: T3, CDK6/cyclin D3 (Homo sapiens) (UniProt P30281+Q00534); conditions: at 1 µM
# [8] = molecular target: T3, CDK6/cyclin D3 (Homo sapiens); conditions: at 10 µM
# [9] = molecular target: T4, Cyclin-dependent kinase 7/ cyclin H (Homo sapiens) (UniProt P51946+P50613); conditions: at 1 µM
# [10] = molecular target: T4, Cyclin-dependent kinase 7/ cyclin H (Homo sapiens); conditions: at 10 µM
# [11] = molecular target: T5, CDK9/cyclin T1 (Homo sapiens) (UniProt O60563+P50750); conditions: at 1 µM
# [12] = molecular target: T5, CDK9/cyclin T1 (Homo sapiens); conditions: at 10 µM
# [13] = molecular target: T6, Serine/threonine-protein kinase Chk1 (Homo sapiens) (UniProt O14757); conditions: at 1 µM
# T6 sequence (whole entry): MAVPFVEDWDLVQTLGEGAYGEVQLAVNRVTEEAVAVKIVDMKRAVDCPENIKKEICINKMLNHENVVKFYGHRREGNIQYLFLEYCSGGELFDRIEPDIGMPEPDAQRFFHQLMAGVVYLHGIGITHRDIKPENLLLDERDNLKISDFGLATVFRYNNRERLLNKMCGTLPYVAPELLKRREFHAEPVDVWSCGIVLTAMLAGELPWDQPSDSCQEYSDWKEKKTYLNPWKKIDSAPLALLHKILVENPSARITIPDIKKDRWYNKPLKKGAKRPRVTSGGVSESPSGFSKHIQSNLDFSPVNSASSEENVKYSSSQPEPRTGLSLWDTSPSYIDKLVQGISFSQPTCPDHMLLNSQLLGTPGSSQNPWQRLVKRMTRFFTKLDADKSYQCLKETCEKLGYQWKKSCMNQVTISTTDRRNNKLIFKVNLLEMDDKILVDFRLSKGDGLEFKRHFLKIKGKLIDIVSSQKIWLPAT
# [14] = molecular target: T6, Serine/threonine-protein kinase Chk1 (Homo sapiens); conditions: at 10 µM
# [15] = molecular target: Serine/threonine-protein kinase Chk2 (Homo sapiens) (UniProt O96017); conditions: at 1 µM
# Sequence of Serine/threonine-protein kinase Chk2 (Homo sapiens) (O96017 whole entry, canonical isoform): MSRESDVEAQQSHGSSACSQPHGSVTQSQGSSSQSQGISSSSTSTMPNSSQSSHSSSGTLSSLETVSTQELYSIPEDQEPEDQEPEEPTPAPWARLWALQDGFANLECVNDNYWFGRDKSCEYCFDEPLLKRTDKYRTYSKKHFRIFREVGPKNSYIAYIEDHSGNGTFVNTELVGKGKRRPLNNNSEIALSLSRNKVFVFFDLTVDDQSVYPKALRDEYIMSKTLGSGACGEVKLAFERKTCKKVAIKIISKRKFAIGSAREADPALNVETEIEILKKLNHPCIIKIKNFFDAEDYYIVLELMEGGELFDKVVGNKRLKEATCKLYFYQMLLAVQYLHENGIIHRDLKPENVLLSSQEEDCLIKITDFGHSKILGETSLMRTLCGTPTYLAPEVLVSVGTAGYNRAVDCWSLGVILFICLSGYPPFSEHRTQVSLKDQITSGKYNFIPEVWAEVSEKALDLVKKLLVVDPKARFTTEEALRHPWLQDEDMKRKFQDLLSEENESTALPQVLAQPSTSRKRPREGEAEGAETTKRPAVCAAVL
# [16] = molecular target: Serine/threonine-protein kinase Chk2 (Homo sapiens) (UniProt O96017); conditions: at 10 µM
# [17] = molecular target: Casein kinase I isoform gamma-1 (Homo sapiens) (UniProt Q9HCP0); conditions: at 1 µM
# Sequence of Casein kinase I isoform gamma-1 (Homo sapiens) (Q9HCP0 whole entry, looked up, canonical isoform): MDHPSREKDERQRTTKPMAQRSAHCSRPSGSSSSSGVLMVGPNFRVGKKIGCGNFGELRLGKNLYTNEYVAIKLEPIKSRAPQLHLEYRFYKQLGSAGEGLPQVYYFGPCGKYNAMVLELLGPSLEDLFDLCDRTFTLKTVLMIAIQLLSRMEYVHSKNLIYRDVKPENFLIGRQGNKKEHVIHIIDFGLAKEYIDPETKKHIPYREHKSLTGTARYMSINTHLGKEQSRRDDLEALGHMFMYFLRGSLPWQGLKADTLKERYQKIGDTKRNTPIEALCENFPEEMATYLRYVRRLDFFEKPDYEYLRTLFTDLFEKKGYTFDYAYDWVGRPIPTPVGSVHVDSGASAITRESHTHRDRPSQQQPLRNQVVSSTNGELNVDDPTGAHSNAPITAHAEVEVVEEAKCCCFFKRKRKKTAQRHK
# [18] = molecular target: Casein kinase I isoform gamma-1 (Homo sapiens) (UniProt Q9HCP0); conditions: at 10 µM
# [19] = molecular target: Casein kinase I isoform delta (Homo sapiens) (UniProt P48730); conditions: at 1 µM
# Sequence of Casein kinase I isoform delta (Homo sapiens) (P48730 whole entry, looked up, canonical isoform): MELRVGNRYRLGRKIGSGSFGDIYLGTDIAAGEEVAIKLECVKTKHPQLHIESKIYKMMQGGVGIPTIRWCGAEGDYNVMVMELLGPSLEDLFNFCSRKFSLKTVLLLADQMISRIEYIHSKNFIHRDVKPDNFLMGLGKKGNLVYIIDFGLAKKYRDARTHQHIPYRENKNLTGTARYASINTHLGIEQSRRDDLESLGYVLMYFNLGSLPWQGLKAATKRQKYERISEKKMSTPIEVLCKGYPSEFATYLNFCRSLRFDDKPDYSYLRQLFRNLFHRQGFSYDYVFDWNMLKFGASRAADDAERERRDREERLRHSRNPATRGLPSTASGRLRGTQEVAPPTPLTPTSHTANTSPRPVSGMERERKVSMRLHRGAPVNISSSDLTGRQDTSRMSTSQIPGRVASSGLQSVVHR
# [20] = molecular target: Casein kinase I isoform delta (Homo sapiens) (UniProt P48730); conditions: at 10 µM
# T1 sequence (O96020 whole entry, looked up): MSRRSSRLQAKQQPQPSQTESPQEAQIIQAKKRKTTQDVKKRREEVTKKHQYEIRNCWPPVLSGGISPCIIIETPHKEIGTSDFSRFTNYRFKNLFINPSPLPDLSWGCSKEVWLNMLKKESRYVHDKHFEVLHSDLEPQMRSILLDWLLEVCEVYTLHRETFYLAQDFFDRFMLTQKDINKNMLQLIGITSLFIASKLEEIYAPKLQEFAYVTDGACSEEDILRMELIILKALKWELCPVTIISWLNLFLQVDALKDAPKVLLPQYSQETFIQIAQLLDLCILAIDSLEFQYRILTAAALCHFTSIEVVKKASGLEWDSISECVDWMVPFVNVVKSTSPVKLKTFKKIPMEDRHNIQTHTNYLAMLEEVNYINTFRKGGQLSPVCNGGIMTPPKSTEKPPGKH
# T1 sequence (P24864 whole entry, looked up): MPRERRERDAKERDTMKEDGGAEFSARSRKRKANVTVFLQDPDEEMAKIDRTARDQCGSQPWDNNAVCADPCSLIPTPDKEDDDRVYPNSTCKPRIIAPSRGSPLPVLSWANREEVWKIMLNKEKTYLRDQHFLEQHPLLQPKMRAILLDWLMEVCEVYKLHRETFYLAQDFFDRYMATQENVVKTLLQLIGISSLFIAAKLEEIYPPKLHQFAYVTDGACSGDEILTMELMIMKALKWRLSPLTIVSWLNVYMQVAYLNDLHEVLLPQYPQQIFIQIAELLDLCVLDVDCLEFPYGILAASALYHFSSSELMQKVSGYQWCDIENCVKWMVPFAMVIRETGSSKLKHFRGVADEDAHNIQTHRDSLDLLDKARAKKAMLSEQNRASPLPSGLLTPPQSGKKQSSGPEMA
# T1 sequence (Q00526 whole entry, looked up): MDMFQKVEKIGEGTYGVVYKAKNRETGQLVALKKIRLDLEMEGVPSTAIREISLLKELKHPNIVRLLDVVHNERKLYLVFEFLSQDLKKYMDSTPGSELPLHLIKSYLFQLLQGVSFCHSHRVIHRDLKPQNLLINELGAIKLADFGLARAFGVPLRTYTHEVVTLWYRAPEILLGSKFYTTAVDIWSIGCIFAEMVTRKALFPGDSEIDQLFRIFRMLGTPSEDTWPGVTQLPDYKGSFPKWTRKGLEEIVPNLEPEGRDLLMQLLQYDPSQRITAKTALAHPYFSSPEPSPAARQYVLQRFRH
# T2 sequence (Q00535 whole entry): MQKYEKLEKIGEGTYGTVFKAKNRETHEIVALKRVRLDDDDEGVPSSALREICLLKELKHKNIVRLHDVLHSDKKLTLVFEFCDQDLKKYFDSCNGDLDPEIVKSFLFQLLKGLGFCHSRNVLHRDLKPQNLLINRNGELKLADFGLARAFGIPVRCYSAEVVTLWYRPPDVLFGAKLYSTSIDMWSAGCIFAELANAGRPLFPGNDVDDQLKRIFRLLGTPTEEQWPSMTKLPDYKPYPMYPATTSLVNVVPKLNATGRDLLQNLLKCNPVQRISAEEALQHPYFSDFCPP
# T2 sequence (Q15078 99-307 partner limits assumed): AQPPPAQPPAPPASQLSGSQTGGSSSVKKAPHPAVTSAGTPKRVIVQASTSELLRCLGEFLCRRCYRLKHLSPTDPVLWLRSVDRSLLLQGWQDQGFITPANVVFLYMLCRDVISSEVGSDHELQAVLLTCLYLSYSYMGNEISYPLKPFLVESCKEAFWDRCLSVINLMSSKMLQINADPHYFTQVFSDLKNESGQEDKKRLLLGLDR
Structure (SMILES),residual activity [1] [%],residual activity [2] [%],residual activity [3] [%],residual activity [4] [%],residual activity [5] [%],residual activity [6] [%],residual activity [7] [%],residual activity [8] [%],residual activity [9] [%],residual activity [10] [%],residual activity [11] [%],residual activity [12] [%],residual activity [13] [%],residual activity [14] [%],residual activity [15] [%],residual activity [16] [%],residual activity [17] [%],residual activity [18] [%],residual activity [19] [%],residual activity [20] [%]
Nc1ncnc2c1c(-c1ccc(Oc3ccccc3)cc1)cn2C1CCCC1,90,81,78,58,80,76,85,66,78,95,99,96,83,113,79,24,88,73,56,8
CC(C)c1nn(-c2c(Cl)cccc2Cl)c2nc(Cc3ccc(OCCO)cc3)[nH]c(=O)c12,-1,-1,0,-1,-1,-1,43,9,15,1,2,0,93,95,91,80,74,89,79,53
O=c1cc(N2CCOCC2)oc2c1ccc1ccccc12,102,79,80,67,100,81,100,89,86,88,95,70,90,93,111,93,100,94,98,86
O=C(NC(NC(=S)Nc1ccc(F)c([N+](=O)[O-])c1)C(Cl)(Cl)Cl)C(c1ccccc1)c1ccccc1 (stereo unspecified),100,93,98,,,83,97,94,,,101,95,,,,82,94,55,45,64
O=c1cc(N2CCNCC2)oc2c(-c3ccccc3)cccc12,102,84,100,71,100,82,93,94,94,81,79,42,83,85,90,91,97,97,88,85
CC(C)N(CCC(=O)c1ccc2ccccc2c1)Cc1ccccc1,86,77,87,,79,81,87,78,83,82,,,,,100,72,82,,,
CCCCc1c(-c2ccc(OC)cc2)[nH]c2nccnc12,40,32,19,33,25,38,87,58,84,44,10,17,,,44,11,79,77,85,73
N#C/C(=C1/Nc2ccccc2S1)c1ccnc(NCCc2cccnc2)n1,84,44,74,54,88,49,100,63,80,54,8,3,97,84,80,48,77,29,52,8
Nc1n[nH]c2nc3ccccc3nc12,83,28,80,35,92,41,92,69,89,76,59,36,90,79,82,61,79,69,75,34
O=C1NC(=O)c2c1c1c3ccccc3[nH]c1n1cncc21,48,27,49,30,52,30,62,28,87,69,70,59,18,14,23,8,58,40,15,9
Cn1sc(=O)n(Cc2ccccc2)c1=O,83,79,81,81,97,97,89,82,99,86,93,79,88,90,71,67,96,89,81,84
O=C(c1cc2cc(O)ccc2[nH]1)c1cc2cc(O)ccc2[nH]1,51,8,23,4,37,6,38,7,76,41,26,4,76,47,60,22,50,10,74,37
CCCC(=O)Oc1ccc2[nH]c(C(=O)c3cc4ccccc4[nH]3)cc2c1,95,74,,95,74,87,79,74,83,97,108,88,79,89,93,97,90,92,87,101
COc1cc2nccc(Oc3ccc(NC(=S)NC(=O)c4ccccc4C)cc3)c2cc1OC,89,74,85,86,97,86,78,77,75,87,92,89,83,,48,23,91,63,85,62
O=C(O)/C=C/c1cc(Br)c(Br)c(Br)c1Br,103,87,94,84,,76,100,95,104,89,69,13,107,97,59,33,103,76,56,12
O=C1Nc2ccc(Cl)cc2/C1=C/c1cc(Cl)c(O)c(Cl)c1,90,73,97,77,97,80,89,86,84,87,90,69,75,64,76,25,89,75,77,35
Oc1cccc(-c2nc(N3CCOCC3)c3oc4ncccc4c3n2)c1,118,97,,,92,91,91,67,86,96,,,93,100,100,68,90,98,83,72
Nc1nc(Nc2ccc(S(N)(=O)=O)cc2)nn1C(=O)c1c(F)cccc1F,3,0,0,0,-1,0,57,12,57,10,0,0,82,31,52,11,,,100,
CSc1nc(-c2ccc(F)cc2)c(-c2ccnc(NC(C)c3ccccc3)c2)[nH]1 (stereo unspecified),93,84,,101,,,,,100,67,96,,95,78,5,3,62,11,35,9
O=C1NC(=O)C(c2cn(CCCn3ccnc3)c3ccccc23)=C1Nc1ccccc1,51,13,64,20,71,24,82,68,77,64,14,3,75,37,,,,,,75
O=C(CCCc1ccc(-c2ccccc2F)cc1)Nc1ccc(O)cc1,102,94,104,99,111,99,103,98,98,105,104,,93,108,91,72,107,102,98,92
CC(C)(C)n1nc(Cc2cccc3ccccc23)c2c(N)ncnc21,86,63,110,82,87,86,87,97,86,90,101,65,86,102,96,48,,,40,3
O=C(c1ccccc1)c1ccc(N2CCOCC2)cc1O,96,97,,88,91,96,,89,87,,89,47,86,90,86,,86,100,88,92
